Source: PubChem BioAssay (National Center for Advancing Translational Sciences (NCATS))
Compounds with a hit are over-represented: about 21% of the library has one in this group of screens.
ELG1 repair inh: blocks ELG1-dependent DNA repair in HEK293T cells; HEK293T ELG1-luciferase reporter, luminescence, 16 h; DNA damage induced by 5-fluorouridine; Potency, µM (titrated, usually from 46.1 µM), for inactives: top-dose activity change, negative = inhibition, actives largely listed as inhibitors; hit rate 2.3% among 330,000; further: potency means the concentration at half of the fitted maximal effect; nearly all actives have a fitted effect of over 55% in size
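5-Fluorouridine DNA damage + compound/DMSO, 2,000 cells/well, 16 h, 37 °C/5% CO2. ONE-Glo, 30 min RT, luminescence. Readout = decrease in reporter signal.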
TDP1 cell noCPT: qHTS for Inhibitors of human tyrosyl-DNA phosphodiesterase 1 (TDP1): qHTS in cells in absence of CPT; AID 686978, 2013; Potency, µM (highest dose often 46.2 µM), for inactives: top-dose activity change, negative = growth inhibition, usual class: inhibitors; DT40 Tdp1-/- hTDP1 cells, no CPT, ATP luminescence, 48 h; hit rate 15% among 420,000; further: potency means the concentration at half of the fitted maximal effect; nearly all actives have a fitted effect of over 55% in size
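Camptothecin absent (DMSO only). Human TDP1-complemented DT40 knockout cells, 400 cells/well, 37 °C for minimum 48 hr; ATP measured via CellTiter-Glo, 30 min dark incubation, luminescence.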
Gal4-VP16 FLuc: inhibits Gal4-VP16 luciferase reporter, ROR gamma counter-screen; Drosophila S2 Gal4-VP16 UAS-luciferase, luminescence, 20 h; hit rate 3.5% among 310,000; Potency, µM (doses to about 53.6 µM), without a hit: top-dose activity, negative = inhibition, hits mostly inhibitors; AID 2546;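 further: Gal4-VP16 expression switched on by copper sulfate through the metallothionein promoter; potency means the concentration at half of the fitted maximal effect; nearly all actives have a fitted effect of over 50% in size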
DT40 TDP1 CPT: DT40-hTDP1 cell growth loss with CPT; hit rate 12% among 420,000; Potency, µM (series often up to 46.2 µM), for the others: top-dose activity change, negative = growth inhibition, actives largely listed as inhibitors; chicken DT40 Tdp1-/-;hTDP1 cells + 20 nM CPT, ATP luminescence, 48 h; further: potency means the concentration at half of the fitted maximal effect; nearly all actives have a fitted effect of over 55% in size
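Cell growth measured by CellTiter-Glo luminescence after a minimum 48 h, 37 C compound exposure with 20 nM CPT in Tdp1-knockout DT40 cells stably expressing hTDP1, seeded 400/well; qHTS titration format.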
RORg inh: inhibitors of mouse ROR gamma transcriptional activity | P51450 | Drosophila S2 Gal4-RORgamma UAS-luciferase reporter, 20 h | Potency, µM (highest dose often 53.6 µM), without a hit: at the highest dose activity change, negative = inhibition, hits mostly inhibitors | hit rate 5.4% among 310,000 | AID 2551; further: potency means the concentration at half of the fitted maximal effect; nearly all actives have a fitted effect of over 60% in size
Target sequence (P51450 whole entry, looked up, the tested form may be a part): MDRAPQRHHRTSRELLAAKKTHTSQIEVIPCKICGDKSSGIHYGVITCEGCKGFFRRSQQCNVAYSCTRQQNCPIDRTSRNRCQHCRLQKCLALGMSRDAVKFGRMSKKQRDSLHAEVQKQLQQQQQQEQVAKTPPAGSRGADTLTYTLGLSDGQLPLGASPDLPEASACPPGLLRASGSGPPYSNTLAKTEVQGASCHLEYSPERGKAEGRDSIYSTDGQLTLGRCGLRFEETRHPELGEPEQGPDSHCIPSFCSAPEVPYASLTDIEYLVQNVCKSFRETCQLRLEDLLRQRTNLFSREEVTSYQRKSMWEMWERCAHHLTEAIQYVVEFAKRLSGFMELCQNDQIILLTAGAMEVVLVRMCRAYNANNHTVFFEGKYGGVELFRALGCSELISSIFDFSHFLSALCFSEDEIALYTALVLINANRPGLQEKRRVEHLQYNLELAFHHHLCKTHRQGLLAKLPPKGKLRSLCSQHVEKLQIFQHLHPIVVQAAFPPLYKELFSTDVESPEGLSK
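In this cell-based reporter format, copper sulfate (700 uM final) drives Gal4–ROR gamma fusion expression from a metallothionein promoter in Drosophila Schneider cells; compounds preincubated 1 hr, reporter read after 20 hr at ambient temperature.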
IL1B secr inh: inhibitors of inflammasome signaling (IL-1 beta secretion). THP-1 LPS/ATP IL-1B secretion, AlphaLISA, 16 h; active compounds read low. hit rate 4.7% among 360,000. activity change, % at 57.5 µM; in the data active means activity change below about -50%; inconclusive means mostly about -30% to -49%
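Secreted IL-1B measured by AlphaLISA bead assay after 16 h compound exposure of THP-1 cells; compounds (final up to 57.5 uM) added 1 h before LPS (250 ng/mL) and ATP (1.25 mM) stimulation; lower signal means less secretion.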
Starred values were filed as active, the others as inactive; ? = inconclusive; nt = no result shown; [ ] = another dose, or the depositor's remark. Unless noted, the call rests on the fitted dose curve; in most records, active means well fitted curve in the direction sought with a large enough effect; inconclusive means small, poorly fitted or top-dose-only effect, or another doubt; inactive means no such curve, though single readings can be large; an effect the other way counts as inactive or inconclusive. On the % scale 0 is the no-effect control and ±100 the full control effect.

SMILES | ELG1 repair inh | TDP1 cell noCPT | Gal4-VP16 FLuc | DT40 TDP1 CPT | RORg inh | IL1B secr inh
CN(C(=O)COC(=O)c1ccccc1NCc1ccco1)c1c(N)n(Cc2ccccc2)c(=O)[nH]c1=O | -23% | -27% | nt | -1% | nt | -20
Cc1ccc(NC(=O)C2CCCN(S(=O)(=O)c3c(C)noc3/C=C/N(C)C)C2)cc1F (stereo not given) | ? | 18µM* | -16% | ? | 41% | -24
Cc1ccc(S(=O)(=O)NC2CC(=O)N(c3ccc4c(c3)OCCO4)C2)cc1 (stereo not given) | 20% | ? | nt | ? | nt | 10
COc1ccc(C(=O)N2CCN(C(=O)Cc3ccccc3)CC2)cc1 | 11% | -5% | -12% | -3% | 4% | 0
CCOC(=O)c1ccc2c(c1)n(CC)c(C)[n+]2CC | ? | -8% | 1% | 2% | 1% | -6
COc1ccccc1/C=C\C(=O)OC[C@@H]1CCCN2CCCC[C@H]12 | nt | 2%[9.04 µM] | -1% | 13%[9.04 µM] | 0% | nt
O=C(Nc1ccc(N2CCOCC2)c(Cl)c1)c1cccc(F)c1 | ? | ? | ? | -25% | -11% | -54*
COc1ccc(NC(=O)c2cc3c(COC(C)=O)cnc(C)c3oc2=Nc2cccc(C(=O)O)c2)c(OC)c1 | 13% | 26µM* | -9% | -23% | 1% | 19
CN(C)c1ccc(C(CN)c2c[nH]c3ccccc23)cc1 (stereo not given) | 6% | 21µM* | -3% | 18µM* | 23% | 0
CCc1ccc(Cc2cnc(NC(=O)c3ccc4c(c3)CC(c3ccccc3)OC4=O)s2)cc1 (stereo not given) | nt | 18µM* | nt | ? | nt | nt
CCc1nnc(NC(=O)CCS(=O)(=O)Cc2ccccc2)s1 | 5% | ? | 6% | 15µM* | 14% | -6
Cc1ccccc1OCc1ccc(-c2nc(C#N)c(NCc3cccnc3)o2)o1 | nt | 21µM* | nt | 15µM* | nt | nt
CC(C)C[C@@H](CC(=O)N[C@@H](CCCN)CC(=O)N[C@@H]1CCNC[C@H]1C(=O)N[C@H](CC(=O)N[C@@H](CCC(=O)O)CC(=O)O)Cc1ccccc1)NC(=O)[C@@H]1CCCC[C@H]1N | nt | nt | 1% | nt | -13% | nt
Cn1ccnc1C1CCCCN1Cc1nc(Cc2cccc(C(F)(F)F)c2)no1 (stereo not given) | -17% | ? | ? | -21% | 7.1µM* | 10
CCCCc1nnc(NC(=O)CCS(=O)(=O)c2ccc(C)cc2)s1 | 0% | ? | nt | 13µM* | nt | 6
CCCC1=C(C(=O)OCC)C(c2ccc(F)cc2)n2ncnc2N1 (stereo not given) | ? | ? | 3% | ? | ? | 26
Cc1cccc(C)c1Nc1oc(-c2ccccc2)nc1-c1ccccc1 | nt | nt | -4% | nt | -1% | nt
Cn1nc(C(F)(F)F)c(C#N)c1N1CCN(c2ccccc2)CC1 | 9.2µM* | 15µM* | ? | ? | 24% | -17
CC(C)=CCC/C(C)=C/CC/C(C)=C/CC/C=C(\C)CC/C=C(\C)CCC=C(C)C | nt | -25% | -4% | -3% | 9% | nt
CCOc1ccc(C2C(C#N)=C(C)NC3=C2C(=O)c2ccccc23)cc1 (stereo not given) | ? | 15µM* | -17% | 21µM* | -2% | 7
Cc1cccc(NC(=S)NNC(=S)NC2CCCCC2)c1C | 3% | -1% | ? | -11% | 13µM* | 32
C[C@@H]1CCCN1[C@H]1CS(=O)(=O)N[C@@H]1COCc1ccccc1 | nt | -4% | nt | -8% | nt | 8
CCC(=O)Nc1ccc(NC(=O)c2cc3ccccc3o2)cc1 | ? | -18% | -12% | -6% | ? | -7
COc1cc(/C=C2\SC(N)=NC2=O)ccc1OCC(=O)Nc1ccccc1C | 6% | 9.2µM* | nt | ? | nt | 9
COCCn1c(=O)c(-c2ccc(OC)cc2)nc2cnc(N3CCOCC3)nc21 | nt | -3% | -2% | 2% | -6% | nt
CC(=O)c1cccc(NC(=O)c2ccc3nc(C(C)C)oc3c2)c1 | nt | 16µM* | nt | ? | nt | nt
